Among the data in PubChem BioAssay (EPA / NIEHS) are outcome and AC50 values, retold here.

In assay [1] the target is chicken Estrogen Receptor (ERa), ESR1 (gene 396099) (UniProt P06212). In words: ATG_chERa_XSP2: Attagene TRANS-FACTORIAL Multi-Species (XSP2) HepG2 Assay for chicken Estrogen Receptor (ERa) (AID 2283817).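 Also: actives raise reporter signal above DMSO so AC50 reflects ER activation.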 Summed up: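 Transiently transfected HepG2 cells expressing chimeric chicken ERa-GAL4 reporter units, dosed 24 h with 3 nM 6-alpha-fluorotestosterone and 1.5 nM norgestrel present. Reporter mRNA measured by RT-PCR and capillary electrophoresis; gain-of-signal fitted relative to DMSO.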

The test system of assay [2] is frog Estrogen Receptor (ER), gene 398734. In words: ATG_frER1_XSP2: Attagene TRANS-FACTORIAL Multi-Species (XSP2) HepG2 Assay for frog Estrogen Receptor (ER) (AID 2283821).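 Also: hits raise reporter mRNA above DMSO baseline so potency means agonist or activator.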 The essentials: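 HepG2 cells transiently transfected with GAL4-UAS reporter units expressing a chimeric frog ER-Gal4 protein; 24 h exposure. Reporter mRNA quantified by RT-PCR, fluorescent labelling and capillary electrophoresis; gain of signal fitted against DMSO baseline.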

In assay [3] the test system is zebrafish Estrogen Receptor (ER2b), gene 317733. In words: ATG_zfER2b_XSP2: Attagene TRANS-FACTORIAL Multi-Species (XSP2) HepG2 Assay for zebrafish Estrogen Receptor (ER2b) (AID 2283823).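 Also: fitted upward as reporter gain over DMSO so potency reflects activation.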 The essentials:
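Transfect HepG2 with GAL4-UAS reporter constructs; dose chemicals, 24 h; isolate RNA, RT-PCR, FAM-label, HpaI digest; capillary electrophoresis. Gain-of-signal vs DMSO.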

Assay [4] relates to zebrafish Androgen Receptor (AR), gene 100005148. In words: ATG_zfAR_XSP2: Attagene TRANS-FACTORIAL Multi-Species (XSP2) HepG2 Assay for zebrafish Androgen Receptor (AR) (AID 2283825).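 Also: hits raise reporter mRNA above DMSO so AC50 reflects agonist-type gain.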 Summed up:
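Zebrafish AR–GAL4 chimera transiently expressed with GAL4-UAS reporter in HepG2 cells, co-stimulated with 3 nM 6-alpha-fluorotestosterone and 1.5 nM norgestrel; 24 h dosing, reporter mRNA read by RT-PCR/capillary electrophoresis versus DMSO.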

Assay [5] can be described thus: ATG_M_32_XSP2: Attagene TRANS-FACTORIAL Multi-Species (XSP2) HepG2 Assay for M19 Transcription Factor (Internal Marker) (AID 2283826). The essentials: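 Read-out: fluorescent reporter mRNA fragments resolved by capillary electrophoresis after RT-PCR, gain-of-signal versus DMSO baseline. Cells were human HepG2 carrying transfected multi-reporter units, exposed 24 h. Medium contained 3 nM 6-alpha-fluorotestosterone plus 1.5 nM norgestrel.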

Assay [6] addresses Estrogen receptor (Homo sapiens) (UniProt P03372). In words: ATG_hERa_XSP2: Attagene TRANS-FACTORIAL Multi-Species (XSP2) HepG2 Assay for human Estrogen Receptor (ERa) (AID 2283827). The essentials:
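HepG2 cells transiently transfected with multiplexed GAL4-UAS reporters driven by chimeric receptor-Gal4 proteins, dosed 24 h with 3 nM 6-alpha-fluorotestosterone and 1.5 nM norgestrel present. Reporter mRNA by RT-PCR and capillary electrophoresis; gain-of-signal fit versus DMSO.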

In assay [7] the test system is frog Estrogen Receptor (ER2), gene 100174814. In words: ATG_frER2_XSP2: Attagene TRANS-FACTORIAL Multi-Species (XSP2) HepG2 Assay for frog Estrogen Receptor (ER2) (AID 2283828). Summed up: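 HepG2 cells transiently transfected with multiplexed GAL4-UAS reporter units expressing chimeric frog ER2–Gal4 protein; reporter mRNA measured 24 h after chemical dosing by RT-PCR, fluorescent labeling and capillary electrophoresis. Gain-of-signal fitted relative to DMSO baseline.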

In assay [8] the target is Peroxisome proliferator-activated receptor gamma (Homo sapiens) (UniProt P37231). In words: ATG_hPPARg_XSP2: Attagene TRANS-FACTORIAL Multi-Species (XSP2) HepG2 Assay for human Peroxisome Proliferator-activated Receptor gamma (PPARg) (AID 2283829).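 Also: actives raise reporter mRNA above DMSO so AC50 reflects PPARg activation.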 The essentials: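 Transient MRTU transfection, HepG2; TRANS format (exogenous NR-Gal4 chimeras). 24 h chemical exposure with 3 nM 6-alpha-fluorotestosterone and 1.5 nM norgestrel present. Readout: reporter mRNA via RT-PCR/CE fluorescence, up-direction vs DMSO.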

In assay [9] the target is mouse Peroxisome Proliferator-activated Receptor gamma (PPARg), Pparg (gene 19016) (UniProt P37238). In words: ATG_mPPARg_XSP2: Attagene TRANS-FACTORIAL Multi-Species (XSP2) HepG2 Assay for mouse Peroxisome Proliferator-activated Receptor gamma (PPARg) (AID 2283830).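 Also: hits are gains in reporter mRNA above DMSO so AC50 marks activation.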 The essentials: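 HepG2 cells transiently transfected with GAL4-UAS reporter units for chimeric NR-Gal4 proteins including mouse PPARg, exposed 24 h; medium contained 3 nM 6-alpha-fluorotestosterone and 1.5 nM norgestrel. Reporter mRNA quantified by RT-PCR, HpaI digestion and capillary electrophoresis, vs DMSO.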

Assay [10] concerns the target zebrafish Thyroid Hormone Receptor alpha (TRa), thraa (gene 30670) (UniProt Q98867). In words: ATG_zfTRa_XSP2: Attagene TRANS-FACTORIAL Multi-Species (XSP1) HepG2 Assay for zebrafish Thyroid Hormone Receptor alpha (TRa) (AID 2283832).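 Also: actives raise zebrafish TRa-Gal4 reporter transcript above DMSO baseline.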 Summed up:
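HepG2 cells transiently transfected with multiplexed GAL4-UAS reporter units expressing chimeric NR-Gal4 proteins; 24 h after dosing, reporter mRNA measured by RT-PCR, FAM labelling, HpaI digestion and capillary electrophoresis; gain of signal versus DMSO baseline.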

The subject of assay [11] is zebrafish Peroxisome Proliferator-activated Receptor gamma (PPARg), gene 557037. In words: ATG_zfPPARg_XSP2: Attagene TRANS-FACTORIAL Multi-Species (XSP2) HepG2 Assay for zebrafish Peroxisome Proliferator-activated Receptor gamma (PPARg) (AID 2283833).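 Also: actives increase reporter signal over DMSO so AC50 reflects activation.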 Summed up:
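Transfect HepG2 with multiplexed GAL4-UAS reporter constructs; dose chemical 24 h; isolate RNA, reverse-transcribe, PCR-amplify, label and digest reporter products; resolve by capillary electrophoresis. Activity taken as increase over DMSO.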

In assay [12] the test system is turtle Thyroid Hormone Receptor, alpha (TRa), gene 101949057. In words: ATG_trTRa_XSP2: Attagene TRANS-FACTORIAL Multi-Species (XSP1) HepG2 Assay for turtle Thyroid Hormone Receptor, alpha (TRa) (AID 2283834).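 Also: hits raise reporter mRNA over the DMSO baseline so AC50 marks activators.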 The essentials: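 Readout: reporter mRNA induction, fluorescence after RT-PCR, HpaI digestion and capillary electrophoresis. Transiently transfected HepG2, exogenous NR-Gal4 chimera driving GAL4-UAS reporter, 24 h compound exposure. Activity fitted upward relative to DMSO baseline.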

Assay [13] in a line: ATG_M_61_XSP2: Attagene TRANS-FACTORIAL Multi-Species (XSP2) HepG2 Assay for M61 Transcription Factor (Internal Marker) (AID 2283835; active = hit-call score of the fitted dose curve at least 0.9, where 1 is the maximum; inactive = score below 0.9;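 also: active means a rise in signal above the DMSO baseline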). Summed up: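 HepG2 cells transiently transfected with multiple GAL4-UAS reporter units; reporter mRNA measured 24 h after dosing by RT-PCR, fluorescent labelling and capillary electrophoresis. Medium contained 3 nM 6-alpha-fluorotestosterone and 1.5 nM norgestrel; internal marker, DMSO baseline.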

Assay [14] deals with zebrafish Thyroid Hormone Receptor beta (TRb), thrb (gene 30607) (UniProt Q9PVE4). In words: ATG_zfTRb_XSP2: Attagene TRANS-FACTORIAL Multi-Species (XSP1) HepG2 Assay for zebrafish Thyroid Hormone Receptor beta (TRb) (AID 2283836). Summed up:
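HepG2 cells transiently transfected with multiplexed GAL4-UAS reporter units expressing chimeric NR-Gal4 proteins; read 24 h after dosing. Reporter mRNA quantified by RT-PCR, 6-FAM labelling, HpaI digest and capillary electrophoresis; gain of signal fitted relative to DMSO.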

Assay [15] relates to zebrafish Estrogen Receptor (ER2a), gene 317734. In words: ATG_zfER2a_XSP2: Attagene TRANS-FACTORIAL Multi-Species (XSP2) HepG2 Assay for zebrafish Estrogen Receptor (ER2a) (AID 2283818).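 Also: hits raise reporter mRNA so AC50 reflects activation of zebrafish ER2a.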 Summed up:
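HepG2 cells transiently transfected with GAL4-UAS reporter units and chimeric zebrafish ER2a-Gal4, exposed 24 h; medium contains 3 nM 6-alpha-fluorotestosterone and 1.5 nM norgestrel. Reporter mRNA quantified by RT-PCR, HpaI digestion, capillary electrophoresis; gain versus DMSO.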

Assay [16] concerns chicken Androgen Receptor (AR), gene 422165. In words: ATG_chAR_XSP2: Attagene TRANS-FACTORIAL Multi-Species (XSP2) HepG2 Assay for chicken Androgen Receptor (AR) (AID 2283819).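 Also: hits raise reporter mRNA above DMSO so potency is for activation.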 Summed up: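 HepG2 cells transiently transfected with chicken AR–GAL4 chimeric reporter constructs, stimulated with 3 nM 6-alpha-fluorotestosterone plus 1.5 nM norgestrel, dosed 24 h. Reporter mRNA quantified by RT-PCR and capillary electrophoresis; gain of signal fitted versus DMSO.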

Assay [17] in a line: ATG_M_19_XSP2: Attagene TRANS-FACTORIAL Multi-Species (XSP2) HepG2 Assay for M32 Transcription Factor (Internal Marker) (AID 2283822). Summed up: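 Internal background marker in a multi-species nuclear receptor TRANS panel: transfected HepG2 cells exposed 24 h, with 3 nM 6-alpha-fluorotestosterone and 1.5 nM norgestrel present. Readout is RT-PCR of reporter transcripts resolved by capillary electrophoresis, gain-of-signal versus DMSO.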

In assay [18] the test system is frog Androgen Receptor (AR), gene 399456. In words: ATG_frAR_XSP2: Attagene TRANS-FACTORIAL Multi-Species (XSP2) HepG2 Assay for frog Androgen Receptor (AR) (AID 2283824).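 Also: actives raise reporter signal above DMSO so AC50 reflects agonist-like induction.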 Summed up: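 HepG2 cells transiently transfected with GAL4-UAS reporter units and frog (Xenopus laevis) AR-Gal4 chimera; reporter mRNA measured 24 h after dosing by RT-PCR and capillary electrophoresis. Gain of signal fitted relative to DMSO baseline.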

Assay [19] addresses Nuclear receptor subfamily 1 group I member 2 (Mus musculus) (UniProt O54915). In words: ATG_mPXR_XSP2: Attagene TRANS-FACTORIAL Multi-Species (XSP1) HepG2 Assay for mouse Pregnane X Receptor (PXR) (AID 2283831). The essentials: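 Transient HepG2 transfection, multiplexed GAL4-UAS reporters, NR-GAL4 chimeras. 24 h compound exposure. Readout: reporter mRNA, RT-PCR, fluorescent capillary electrophoresis; positive direction vs DMSO baseline.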

The nature of assay [20]: ATG_XTT_Cytotoxicity_XSP2: Cytotoxicity Assessment in the Attagene TRANS-FACTORIAL Multi-Species (XSP2) HepG2 Assay (AID 2283837). Summed up:
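HepG2 cells, transiently transfected with multiple reporter constructs, exposed to chemical for 24 h. Cell number assessed with XTT fluorescence read-out; loss of signal fitted relative to DMSO.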

Values joined by “and” are separate entries in the source; they are usually repeats but may differ in a detail not shown here. Identical values can stand only once. Records with an inconclusive call do not appear. Some compounds were tested as several samples or in several runs, with calls that do not always agree. Active and inactive are the calls of the source. The calls were made as follows, unless noted: active = hit-call score of the fitted dose curve at least 0.9, where 1 is the maximum; inconclusive = response in the unintended direction; inactive = score below 0.9.

As usually defined, the AC50 is the concentration at which the activity in the assay is half-maximal.

Chain of chicken Estrogen Receptor (ERa), ESR1 (gene 396099) (P06212 whole entry, looked up, the tested form may be a part): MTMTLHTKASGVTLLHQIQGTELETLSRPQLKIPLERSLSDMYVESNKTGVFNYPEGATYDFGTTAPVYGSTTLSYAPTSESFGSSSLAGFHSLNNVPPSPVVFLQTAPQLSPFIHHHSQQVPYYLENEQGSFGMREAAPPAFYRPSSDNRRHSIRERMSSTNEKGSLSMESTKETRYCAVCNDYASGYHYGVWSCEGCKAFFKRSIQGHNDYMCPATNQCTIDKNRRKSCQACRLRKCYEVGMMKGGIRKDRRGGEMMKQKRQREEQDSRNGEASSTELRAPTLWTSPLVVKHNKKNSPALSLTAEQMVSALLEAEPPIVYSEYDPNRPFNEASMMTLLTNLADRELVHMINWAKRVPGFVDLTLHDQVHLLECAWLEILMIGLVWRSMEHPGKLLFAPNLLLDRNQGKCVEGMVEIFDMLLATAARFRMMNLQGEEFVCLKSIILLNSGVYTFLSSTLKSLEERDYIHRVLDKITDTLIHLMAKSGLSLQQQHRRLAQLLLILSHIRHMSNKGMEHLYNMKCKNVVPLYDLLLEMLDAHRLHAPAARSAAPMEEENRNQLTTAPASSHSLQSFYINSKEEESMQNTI
Chain of Nuclear receptor subfamily 1 group I member 2 (Mus musculus) (O54915 whole entry, looked up, the tested form may be a part): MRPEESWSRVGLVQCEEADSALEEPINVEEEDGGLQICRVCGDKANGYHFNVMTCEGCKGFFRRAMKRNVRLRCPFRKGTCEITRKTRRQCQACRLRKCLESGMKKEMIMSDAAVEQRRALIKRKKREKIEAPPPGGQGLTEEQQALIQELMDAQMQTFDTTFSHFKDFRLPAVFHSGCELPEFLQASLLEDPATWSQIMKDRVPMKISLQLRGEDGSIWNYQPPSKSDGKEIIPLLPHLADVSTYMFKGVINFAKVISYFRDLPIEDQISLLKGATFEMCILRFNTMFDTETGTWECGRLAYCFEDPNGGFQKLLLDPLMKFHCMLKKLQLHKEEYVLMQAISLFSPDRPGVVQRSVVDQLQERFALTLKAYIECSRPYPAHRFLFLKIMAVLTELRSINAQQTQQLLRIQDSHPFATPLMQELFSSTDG
Chain of Peroxisome proliferator-activated receptor gamma (Homo sapiens) (P37231 whole entry, looked up, the tested form may be a part): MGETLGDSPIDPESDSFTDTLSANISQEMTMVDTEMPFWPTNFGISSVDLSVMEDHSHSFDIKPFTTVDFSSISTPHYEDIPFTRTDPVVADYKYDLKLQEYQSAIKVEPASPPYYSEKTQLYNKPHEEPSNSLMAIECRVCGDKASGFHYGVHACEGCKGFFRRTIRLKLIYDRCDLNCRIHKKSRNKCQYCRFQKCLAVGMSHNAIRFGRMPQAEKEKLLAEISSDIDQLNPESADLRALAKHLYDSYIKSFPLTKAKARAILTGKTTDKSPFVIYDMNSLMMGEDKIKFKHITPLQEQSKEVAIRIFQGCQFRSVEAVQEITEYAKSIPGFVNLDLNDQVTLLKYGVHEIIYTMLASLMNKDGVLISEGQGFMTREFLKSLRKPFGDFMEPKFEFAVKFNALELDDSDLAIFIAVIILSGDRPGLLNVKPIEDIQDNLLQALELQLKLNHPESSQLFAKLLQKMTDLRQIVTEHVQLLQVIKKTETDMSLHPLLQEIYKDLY
Chain of zebrafish Thyroid Hormone Receptor beta (TRb), thrb (gene 30607) (Q9PVE4 whole entry, looked up, the tested form may be a part): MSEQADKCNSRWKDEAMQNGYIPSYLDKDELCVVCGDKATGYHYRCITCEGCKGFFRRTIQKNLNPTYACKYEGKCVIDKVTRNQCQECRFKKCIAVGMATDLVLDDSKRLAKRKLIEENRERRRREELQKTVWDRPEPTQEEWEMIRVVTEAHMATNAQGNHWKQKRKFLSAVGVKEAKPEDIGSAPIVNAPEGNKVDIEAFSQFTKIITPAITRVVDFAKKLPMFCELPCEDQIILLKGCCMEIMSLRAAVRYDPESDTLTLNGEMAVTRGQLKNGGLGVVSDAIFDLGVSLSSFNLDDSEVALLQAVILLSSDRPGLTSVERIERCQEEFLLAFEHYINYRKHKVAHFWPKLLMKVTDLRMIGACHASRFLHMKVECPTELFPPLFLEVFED
Chain of mouse Peroxisome Proliferator-activated Receptor gamma (PPARg), Pparg (gene 19016) (P37238 whole entry, looked up, the tested form may be a part): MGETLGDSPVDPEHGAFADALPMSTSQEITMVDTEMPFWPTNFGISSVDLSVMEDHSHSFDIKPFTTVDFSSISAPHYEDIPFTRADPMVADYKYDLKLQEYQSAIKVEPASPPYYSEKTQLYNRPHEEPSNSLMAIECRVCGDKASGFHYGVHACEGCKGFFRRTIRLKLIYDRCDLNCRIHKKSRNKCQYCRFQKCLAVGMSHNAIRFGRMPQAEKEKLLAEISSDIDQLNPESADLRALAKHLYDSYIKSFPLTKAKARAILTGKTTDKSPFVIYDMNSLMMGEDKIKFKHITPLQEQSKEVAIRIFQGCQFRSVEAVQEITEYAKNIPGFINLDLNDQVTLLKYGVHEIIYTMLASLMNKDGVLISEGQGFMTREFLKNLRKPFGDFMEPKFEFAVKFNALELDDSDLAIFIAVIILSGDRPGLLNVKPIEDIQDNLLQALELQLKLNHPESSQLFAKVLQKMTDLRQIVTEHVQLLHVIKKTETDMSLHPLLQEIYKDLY
Chain of zebrafish Thyroid Hormone Receptor alpha (TRa), thraa (gene 30670) (Q98867 whole entry, looked up, the tested form may be a part): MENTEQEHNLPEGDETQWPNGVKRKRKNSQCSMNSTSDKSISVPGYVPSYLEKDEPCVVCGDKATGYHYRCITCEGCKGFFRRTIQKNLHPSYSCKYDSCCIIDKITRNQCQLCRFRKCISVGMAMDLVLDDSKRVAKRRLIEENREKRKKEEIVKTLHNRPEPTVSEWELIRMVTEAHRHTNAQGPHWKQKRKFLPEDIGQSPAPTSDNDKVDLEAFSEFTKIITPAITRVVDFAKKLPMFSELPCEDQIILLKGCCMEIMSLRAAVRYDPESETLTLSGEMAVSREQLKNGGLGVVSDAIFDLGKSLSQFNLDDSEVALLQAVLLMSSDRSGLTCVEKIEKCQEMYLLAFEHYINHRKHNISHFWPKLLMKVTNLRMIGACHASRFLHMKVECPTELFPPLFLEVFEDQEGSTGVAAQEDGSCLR
Chain of Estrogen receptor (Homo sapiens) (P03372 whole entry, looked up, the tested form may be a part): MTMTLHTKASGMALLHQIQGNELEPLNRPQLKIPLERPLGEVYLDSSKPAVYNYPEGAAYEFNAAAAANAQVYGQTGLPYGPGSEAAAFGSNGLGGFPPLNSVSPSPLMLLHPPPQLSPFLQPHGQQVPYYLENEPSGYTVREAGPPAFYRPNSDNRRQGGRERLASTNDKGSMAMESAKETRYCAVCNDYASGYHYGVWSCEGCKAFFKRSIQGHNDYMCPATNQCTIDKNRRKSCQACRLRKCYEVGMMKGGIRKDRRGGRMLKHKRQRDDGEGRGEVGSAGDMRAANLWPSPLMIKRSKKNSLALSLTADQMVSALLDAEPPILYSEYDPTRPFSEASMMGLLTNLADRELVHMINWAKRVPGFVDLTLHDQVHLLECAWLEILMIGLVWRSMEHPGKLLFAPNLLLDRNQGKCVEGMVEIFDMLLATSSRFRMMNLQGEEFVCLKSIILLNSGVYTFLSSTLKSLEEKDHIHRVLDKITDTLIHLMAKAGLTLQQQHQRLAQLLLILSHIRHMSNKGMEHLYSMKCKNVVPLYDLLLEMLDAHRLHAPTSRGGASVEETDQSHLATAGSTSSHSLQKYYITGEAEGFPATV

Take `[Cl][Sn]([c]1ccccc1)([c]1ccccc1)[c]1ccccc1`: the call in assay [1], in [3], in assay [4], in assay [5], in [6] and in [7] was inactive. In addition, the molecule was called inactive in [11], in assay [12], in assay [13] and in [14]. Also, the AC50 in assay [2] was 0.925 µM (active); in [8], 41 nM (active); in [9], 184 nM (active); in [10], 0.925 µM (active).

Regarding `Oc1cc(Cl)c(Cl)cc1Cl`, the AC50 in assay [1] is 29.9 µM (active); in [15], 21.9 µM (active); in [16], 6.4 µM (active) and 3.09 µM (active); in assay [2], 18.8 µM (active); in assay [3], 68.6 µM (active) and 22.9 µM (active); in assay [18], 5.4 µM (active) and 2.63 µM (active). For the same molecule, the AC50 in assay [7] was 24.5 µM (active) and 19.2 µM (active); in [8], 60.1 µM (active) and 44.2 µM (active); in [9], 65 µM (active) and 35 µM (active); in [12], 21.7 µM (active). The call in assay [1], in [15], in assay [2], in assay [17], in assay [19] and in [10] was inactive. Also, the molecule was called inactive in [11], in assay [12], in [14] and in assay [20].

Regarding `O=c1oc2ccccc2c(O)c1C(CC(O)c1ccc(-c2ccc(Br)cc2)cc1)c1ccccc1` (stereo not given), the call in assay [16], in assay [17], in assay [3], in assay [5], in assay [7] and in [12] was inactive. Also, the molecule was called inactive in [14]. For the same molecule, the AC50 in assay [8] was 1640 nM (active); in [9], 2500 nM (active); in [19] it was 31.6 µM (active); in assay [11], 6.09 µM (active).
